The nature of assay [1]: NCI Yeast Anticancer Drug Screen. Data for the rad50 strain (AID 155).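 Note: 0% = growth of vehicle-only cultures of the same strain.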 The settings on record: S. cerevisiae rad50 strain growth inhibition; at 50.0 µM; hits give high values. In outline: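 Vehicle-treated cultures provide the reference for the growth inhibition reported for compound-exposed, repair-deficient yeast.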
Assay [2] is described as follows: NCI Yeast Anticancer Drug Screen. Data for the mec2-1 strain (AID 157). The following applies: S. cerevisiae mec2-1 strain, at 50.0 µM, hits give high values. In outline:
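Readout is yeast growth inhibition, normalised to vehicle-treated controls, in the mec2-1 strain exposed to compound.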

The nature of assay [3]: NCI Yeast Anticancer Drug Screen. Data for the sgs1 mgt1 strain (AID 161).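 Note: 0% = growth of cultures given vehicle only.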 The following applies: S. cerevisiae sgs1 mgt1 strain, at 50.0 µM, hits give high values. An outline of the steps:
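Compounds are added to genetically altered yeast, and growth is compared with cultures given vehicle alone to give percent inhibition.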

The nature of assay [4]: NCI Yeast Anticancer Drug Screen. Data for the cln2 rad14 strain (AID 165).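 Note: 0% = growth equal to vehicle treated cultures.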 The following applies: S. cerevisiae cln2 rad14 strain, at 50.0 µM, hits give high values. An outline of the steps: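 Relative to vehicle controls, growth inhibition of compound-treated cln2 rad14 yeast was recorded.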
Assay [5] in a line: NCI Yeast Anticancer Drug Screen. Data for the bub3 strain (AID 167). The following applies: S. cerevisiae bub3 mutant strain, at 50.0 µM, hits give high values. An outline of the steps: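 Mutant yeast screening strain plus compound; vehicle-treated cultures serve as the 0% inhibition reference.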
Assay [6] in a line: NCI Yeast Anticancer Drug Screen. Data for the mlh1 rad18 strain (AID 175). The following applies: S. cerevisiae mlh1 rad18 strain growth inhibition; at 50.0 µM; hits give high values. In outline: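 Test agents were incubated with a yeast strain of defined genotype (DNA damage repair defect). Inhibition of growth was derived by comparison with vehicle-exposed cultures.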

Compounds without any hit were thinned out: in the full panel of roughly 79,000, 15% have a hit. Unmarked numbers belong to inactive results. The source made the active and inactive calls. Cut-off read from the data, not from the text of the source: active = growth inhibition above about 70%; inactive = the rest.

Take `CN(C)C1=Nc2ccccc2C(=S)N2CSCC12` (stereo not given): the growth inhibition is -29% in assay [1]; -37.1% in assay [2]; -16.9% in assay [3]; -12.2% in assay [4]; -63.8% in assay [5]; -20.3% in assay [6].
Take `NC(=O)NC(Cc1ccccc1)(C(=O)O)c1ccccc1` (stereo not given): the growth inhibition is 6.55% in assay [1]; 6.15% in assay [2]; 35.9% in assay [3]; -0.75% in assay [4]; 24.4% in assay [5]; 20.4% in assay [6].
Regarding `O=[N+]([O-])/C(C(Cl)=C(Cl)Cl)=C(\SCc1ccccc1)N1CCCCC1`, the growth inhibition in assay [1] was -25.6%; in assay [2] it was -8.1%; in assay [3], 6.75%; in assay [4] it was 19.4%; in assay [5], 31.7%; in assay [6] it was 14.6%.
Consider `COC(=O)C(CCS(=O)(=O)CC(=O)C(=O)Nc1cccc(C(C)=O)c1)C(=O)OC`, for which the growth inhibition is -12.6% in assay [1]; -15.1% in assay [2]; -16.1% in assay [3]; -17.1% in assay [4]; -26.2% in assay [5]; -5.95% in assay [6].
As to `CC1CCCC2(CN=C(Nc3ccccc3)O2)C1` (stereo not given), the growth inhibition in assay [1] was -13.7%; in assay [2], -8.45%; in assay [3], -7.05%; in assay [4], -75%; in assay [5], -10.1%; in assay [6], -6.15%.
For the compound `COC(=O)[C@H](Cc1ccc(OC(C)(C)C)cc1)N[C@H](C)C(=O)N[C@@H](Cc1ccccc1)C(=O)OCc1ccccc1`, the growth inhibition in assay [1] is 35.5%; in assay [2], 35.1%; in assay [3], 50.1%; in assay [4], 67%; in assay [5] it was 62.4%; in assay [6] it was 57%.
For `O=C(O)CSc1n[nH]c(-c2ccccc2)n1`, the growth inhibition was -14.2% in assay [1]; -4.3% in assay [2]; -7.5% in assay [3]; 2.55% in assay [4]; 2.3% in assay [5]; -9.35% in assay [6].
For the compound `C#CC1(O)CCCCCCCCC2(CCCCCCCC1)OCCO2`, the growth inhibition in assay [1] is -10.7%; in assay [2] it was -10.8%; in assay [3], -18.2%; in assay [4], 13.7%; in assay [5], -5.85%; in assay [6], 1.25%.
As to `CCCOC(=O)C(OC(=O)c1ccccc1)C(OC(=O)c1ccccc1)C(=O)OCCC` (stereo not given), the growth inhibition in assay [1] is -0.65%; in assay [2], 0.1%; in assay [3] it was -8%; in assay [4], -10.9%; in assay [5], 5.05%; in assay [6] it was -3.7%.
Turning to `CCc1cc(CC)n2cnnc2n1`, the growth inhibition in assay [1] was 16.7%; in assay [2], -3.75%; in assay [3] it was -9%; in assay [4] it was -29.6%; in assay [5], 7.2%; in assay [6] it was -8.5%.
Turning to `CC(C)(CO)C(Cl)C(=O)NCCC(=O)O` (stereo not given), the growth inhibition in assay [1] is -6.05%; in assay [2] it was -14.9%; in assay [3] it was -13%; in assay [4], -2%; in assay [5] it was 15.7%; in assay [6] it was -13.4%.
`CCCCCCC1NC(CCCCCC)N2C(CCCCCC)N12` (stereo not given): the growth inhibition in assay [1] is 28.9%; in assay [2], 16.8%; in assay [3], -2.15%; in assay [4], 0%; in assay [5], 21.6%; in assay [6], -2.7%.
Consider `Nc1nnc(Cc2cccc3ccccc23)o1`, for which the growth inhibition is -1.05% in assay [1]; -11.4% in assay [2]; -13.1% in assay [3]; -0.7% in assay [4]; -15.6% in assay [5]; 1.1% in assay [6].
With `COc1ccc2c(NCCCCCCNc3c4ccccc4nc4cc(OC)ccc34)c3ccccc3nc2c1`, the growth inhibition was 89.9% (active) in assay [1]; 91.6% (active) in assay [2]; 92.5% (active) in assay [3]; 87.5% (active) in assay [4]; 91.5% (active) in assay [5]; 89.7% (active) in assay [6].
As for `Cc1ccc(S(=O)(=O)OC2C(OC(=O)c3ccccc3)OCC(O)C2O)cc1` (stereo not given), the growth inhibition is 23.6% in assay [1]; 2.45% in assay [2]; 6.1% in assay [3]; -11.8% in assay [4]; 6.5% in assay [5]; 3.35% in assay [6].
On to `Cc1cc(S(=O)(=O)Nc2n[nH]c(Nc3ccc4ccccc4c3)n2)c(S)cc1Cl`, for which the growth inhibition is 34.2% in assay [1]; 5.85% in assay [2]; 29.2% in assay [3]; 36.5% in assay [4]; 35.9% in assay [5]; 39.9% in assay [6].
Regarding `COC1CCC(C(C)=O)C(C#N)(C#N)C1(C#N)C#N` (stereo not given), the growth inhibition in assay [1] is -6.3%; in assay [2], -1.25%; in assay [3] it was -12.1%; in assay [4] it was -4.95%; in assay [5] it was -12.5%; in assay [6], -13.8%.
Consider `NC(N)=NCC1CCCCCCN1` (stereo not given), for which the growth inhibition in assay [1] was -9.2%; in assay [2] it was -20.7%; in assay [3], -21.1%; in assay [4], 18.6%; in assay [5], -12.6%; in assay [6], 12.9%.
Take `N#CCc1n[nH]c(Cc2ccccc2)n1`: the growth inhibition in assay [1] was 2.35%; in assay [2] it was 6.6%; in assay [3], 3.9%; in assay [4], 7.6%; in assay [5] it was 0.8%; in assay [6] it was 12.4%.
In the case of `CC(SC(C)c1ccccc1)c1ccccc1` (stereo not given), the growth inhibition is -5.8% in assay [1]; -16.6% in assay [2]; -8.65% in assay [3]; -11.9% in assay [4]; -8.1% in assay [5]; 3.65% in assay [6].

These data come from PubChem BioAssay (NCI).
